The source of these data is PubChem BioAssay.

Test [1] can be described thus: A549 cell viability effects, profiling panel, calcein-AM fluorescence, 48 h, basal (AID 1162). Note: test concentration not given here. The following applies: higher = more signal.
A short description of test [2]: adipocyte viability effects, profiling panel, cell-based, 3T3-L1 adipocytes, calcein-AM fluorescence, 48 h, basal (AID 1163). Note: test concentration not given here. Particulars: 3T3-L1 adipocytes viability, higher = more signal.
Test [3] is described as follows: HepG2 cell viability effects, profiling panel, calcein-AM fluorescence, 48 h, basal (AID 1164). Note: test concentration not given here. The following applies: higher = more signal.
Test [4] is described as follows: MM1S cell viability effects, profiling panel, calcein-AM fluorescence, 48 h, basal (AID 1165).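 Note: viability of MM1S multiple myeloma cells under basal unstimulated conditions; test concentration not given here.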 The following applies: higher = more signal.
Test [5] in a line: basal RPMI8226 viability, no added stimulus, profiling panel, cell-based, calcein-AM fluorescence, 48 h, PK04 Diversity Set (AID 1166).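 Note: cells grown under basal conditions without added stimulus; test concentration not given here.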 Particulars: RPMI8226 myeloma viability, higher = more signal.
Test [6] can be described thus: basal HepG2 mitochondrial membrane potential changes, profiling panel, cell-based, JC-1 fluorescence, 24 h, 100 nL compound (AID 1167). Note: test concentration not given here. Particulars: higher = more signal.
Test [7] can be described thus: basal 3T3-L1 adipocyte mitochondrial potential changes, profiling panel, cell-based, JC-1 fluorescence, 3T3-L1 adipocytes, 24 h, 100 nL compound (AID 1168). Note: test concentration not given here. The following applies: JC-1 mitochondrial fluorescence, higher = more signal, called active from +8 up or from −8 down.
Test [8] in a line: basal RPMI8226 mitochondrial membrane potential changes, profiling panel, cell-based, JC-1 fluorescence, 24 h, 100 nL compound (AID 1169). Note: test concentration not given here. Particulars: RPMI8226 myeloma, JC-1 mitochondrial potential fluorescence, higher = more signal.
A short description of test [9]: basal MM1S mitochondrial membrane potential changes, profiling panel, cell-based, JC-1 fluorescence, 24 h, 100 nL compound (AID 1170). Note: test concentration not given here. The following applies: higher = more signal.
Test [10] can be described thus: A549 lung cancer cell viability effects, profiling panel, resazurin fluorescence, 24 h, PK04 Diversity Set (AID 1171). Note: test concentration not given here. The following applies: higher = more signal, called active from +8 up or from −8 down. For orientation: Resazurin is reduced to fluorescent resorufin, in cell work by metabolically active cells.
Test [11] can be described thus: HepG2 liver cancer cell viability effects, profiling panel, resazurin fluorescence, 24 h, PK04 Diversity Set (AID 1172). Note: test concentration not given here. The following applies: higher = more signal.
Test [12] can be described thus: basal S. cerevisiae growth modulation, no modifier, primary screen, OD600, strain BY4716, 24 h, basal condition (AID 1173). The following applies: OD600, 24 h, higher = more signal, called active from +8 up or from −8 down.
Test [13] can be described thus: MM1S myeloma cell viability, profiling panel, resazurin fluorescence, basal, 24 h, PK04 Diversity Set (AID 1174).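 Note: MM1S multiple myeloma cell line; test concentration not given here.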 Particulars: higher = more signal, called active from +8 up or from −8 down.
For test [14], the target named is Dihydroorotate dehydrogenase (quinone), mitochondrial (Plasmodium falciparum (isolate 3D7)) (UniProt Q08210). Put plainly: PfDHODH enzyme inhibitors, primary screen, biochemical, C-terminal His tag, absorbance 600 nm (AID 1175).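 Note: recombinant parasite enzyme with a five histidine tag at its C terminus; test concentration not given here.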 The following applies: DCIP absorbance 600 nm, higher = more signal, called active from +8 up or from −8 down.
Test [15] is described as follows: P. aeruginosa biofilm formation inhibitors, primary screen, strain PAO1, LB-PBS medium, absorbance 600 nm (AID 1176). Note: test concentration not given here. The following applies: P. aeruginosa PAO1 growth/biofilm, A600, 12 h; higher = more signal.
Test [16] can be described thus: S. cerevisiae RM11-1a growth modifiers, primary screen, strain RM11-1a, OD600, basal, 24 h (AID 1177).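 Note: cultures grown under basal conditions with no added stressor; test concentration not given here.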 The following applies: OD600, 24 h, higher = more signal, called active from +8 up or from −8 down.
Test [17] is described as follows: E. coli acrAB mutant growth effects, primary screen, E. coli filamentation inducers, strain DRC39, OD650, 24 h (AID 1178).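 Note: growth measured as culture turbidity by optical density at 650 nm; test concentration not given here.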 The following applies: higher = more signal, called active from +8 up or from −8 down.
Test [18] in a line: E. coli acrAB mutant growth effects, primary screen, E. coli filamentation inducers, strain DRC39, OD650, 48 h (AID 1179).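 Note: screen aims at cell division blockers that make cells filament.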 The following applies: E. coli DRC39 delta-acrAB growth, higher = more signal, called active from +8 up or from −8 down.
Test [19] in a line: RPMI8226 myeloma cell viability, profiling panel, resazurin fluorescence, basal, 24 h, PK04 Diversity Set (AID 1180).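 Note: RPMI8826 multiple myeloma cell line at 5000 cells per well; test concentration not given here.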 Particulars: higher = more signal.
Test [20] concerns the target E3 ubiquitin-protein ligase XIAP (Homo sapiens) (UniProt P98170). Put plainly: XIAP binders, primary screen, biophysical, small-molecule microarray, fluorescence 635 nm (AID 1181).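 Note: score merges 667 nm emission and signal to noise over triplicate slides.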 The following applies: small-molecule microarray binding, higher = more signal.

Calls of active or inactive are those of the source. Unless noted, the rule behind the calls is not given here.

Sequence of E3 ubiquitin-protein ligase XIAP (Homo sapiens) (P98170 whole entry, looked up): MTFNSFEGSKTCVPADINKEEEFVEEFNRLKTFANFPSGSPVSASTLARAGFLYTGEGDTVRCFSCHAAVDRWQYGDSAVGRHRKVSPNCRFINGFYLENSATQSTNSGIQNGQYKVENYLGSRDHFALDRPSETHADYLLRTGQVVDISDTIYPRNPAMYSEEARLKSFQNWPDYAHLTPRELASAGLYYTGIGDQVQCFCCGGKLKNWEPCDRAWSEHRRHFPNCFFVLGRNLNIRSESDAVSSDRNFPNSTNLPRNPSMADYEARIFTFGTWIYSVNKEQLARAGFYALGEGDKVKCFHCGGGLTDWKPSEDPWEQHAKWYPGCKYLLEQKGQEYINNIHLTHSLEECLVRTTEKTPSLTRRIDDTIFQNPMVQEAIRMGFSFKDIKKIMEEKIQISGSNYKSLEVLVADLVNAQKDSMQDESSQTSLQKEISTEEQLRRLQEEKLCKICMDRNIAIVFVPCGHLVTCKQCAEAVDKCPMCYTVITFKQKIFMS
Sequence of Dihydroorotate dehydrogenase (quinone), mitochondrial (Plasmodium falciparum (isolate 3D7)) (Q08210 whole entry, looked up): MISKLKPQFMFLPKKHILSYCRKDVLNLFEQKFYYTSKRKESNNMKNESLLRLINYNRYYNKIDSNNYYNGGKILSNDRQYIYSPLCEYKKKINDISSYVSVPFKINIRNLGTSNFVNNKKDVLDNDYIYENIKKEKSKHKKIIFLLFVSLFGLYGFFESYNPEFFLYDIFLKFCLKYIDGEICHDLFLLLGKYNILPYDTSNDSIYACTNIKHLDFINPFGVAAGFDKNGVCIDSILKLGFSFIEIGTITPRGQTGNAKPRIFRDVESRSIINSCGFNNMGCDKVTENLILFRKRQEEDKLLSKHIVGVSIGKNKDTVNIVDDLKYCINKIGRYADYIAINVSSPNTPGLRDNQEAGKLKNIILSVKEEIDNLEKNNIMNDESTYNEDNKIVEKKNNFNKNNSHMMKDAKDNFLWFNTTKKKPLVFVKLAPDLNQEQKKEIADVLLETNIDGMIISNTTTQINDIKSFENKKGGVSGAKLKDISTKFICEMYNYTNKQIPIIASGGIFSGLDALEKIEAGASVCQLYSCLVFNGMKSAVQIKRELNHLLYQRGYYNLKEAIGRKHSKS

As to `COCC(=C=CC[C@H](O)c1ccc(CO)o1)CCO`, the z-score was 0.0135 in test [1]; -0.651 in test [2]; 0.676 in [3]; -0.558 in [4]; 0.368 in test [5]; -0.649 in test [6]. Moreover, the z-score in [7] was -0.0348 (inactive); in [8], -0.495; in test [9] it was 0.363; in test [10] it was -0.0239 (inactive); in test [11], -0.116; in [12], -1.63 (inactive). For the same compound, the z-score in test [13] was -0.0463 (inactive); in test [15] it was -0.165 (inactive); in test [16], 0.256 (inactive); in test [17] it was -0.401 (inactive); in test [18], -0.524 (inactive); in [19], 0.036. The composite z-score was -2.35 (inactive) in test [14] and 0.536 in test [20].
For `COC(=O)[C@@]1(Cc2ccc(F)cc2)[C@H]2c3cc(C(=O)N4CCCC4)n(Cc4ccc(C)c(F)c4F)c3C[C@H]2CN1C(=O)c1ccccc1`, the z-score is -0.858 in test [1]; -0.82 in test [2]; 0.97 in [3]; -3.35 in test [4]; -3.35 in [5]; 1.01 in [6]. The z-score in test [7] is -1.02 (inactive); in test [8] it was -0.59; in test [9] it was -1.38; in test [10], -0.718 (inactive); in test [11] it was -1.15; in [12] it was 0.289 (inactive). In addition, the z-score is -1.42 (inactive) in test [13]; 1 (inactive) in test [15]; 0.22 (inactive) in test [16]; -0.107 (inactive) in [17]; -0.11 (inactive) in test [18]; -0.588 in [19]. Besides, the values for the composite z-score in [14] and in [20] were -1.23 (inactive) and -0.0483, respectively.
As to `CCCCC(=C=CC[C@H](O)c1ccc(OCCO)cc1)CCO`, the z-score in test [1] is -0.113; in [2], 0.524; in [3] it was 0.761; in test [4], -2.4; in [5], 0.0135; in [6], -1.25. For the same compound, the z-score was -0.968 (inactive) in test [7]; -0.573 in test [8]; -0.952 in [9]; 0.533 (inactive) in [10]; -0.0738 in test [11]; -2.31 (inactive) in test [12]. The z-score was -0.149 (inactive) in test [13]; 0.154 (inactive) in test [15]; -0.162 (inactive) in test [16]; -1.28 (inactive) in test [17]; -1.06 (inactive) in [18]; 0.0466 in test [19]. Further, the composite z-score is -0.32 (inactive) in [14] and 0.0365 in test [20].
For `COCCOC(=O)N1C(=O)[C@@]2(c3cc(C#CCCO)ccc31)[C@H](c1ccc(OCCO)cc1)N1[C@H](c3ccccc3)[C@H](c3ccccc3)OC(=O)[C@H]1[C@@H]2C(=O)Nc1nc2ccccc2s1`, the z-score in test [1] is -0.255; in test [2], 0.561; in test [3], 0.779; in test [4], -0.981; in [5], -0.0413; in test [6], -3.68. Besides, the z-score in test [7] was -1.38 (inactive); in [8], -0.78; in test [9], -1.81; in [10] it was -0.5 (inactive); in [11] it was 0.32; in test [12], 1.9 (inactive). The z-score in [13] was -0.344 (inactive); in test [15], 1.56 (inactive); in test [16] it was 2.38 (inactive); in test [17], -0.0627 (inactive); in test [18] it was 0.0759 (inactive); in [19], -0.687. Also, the results for the composite z-score in [14] and in [20] were -0.719 (inactive) and -0.124, respectively.
For `NC(=O)[C@@]1(Cc2ccccc2)COC(c2ccc(OCCCO)cc2)=N1`, the z-score in test [1] was -0.291; in [2] it was -0.0025; in test [3] it was 0.532; in test [4], 0.064; in [5], -0.453; in test [6], -0.798. Further, the z-score in test [7] is -0.392 (inactive); in test [8], -0.759; in test [9], -0.172; in test [10], 0.138 (inactive); in [11] it was -0.101; in [12], 0.539 (inactive). The z-score in test [13] was 0.153 (inactive); in test [15], -0.0304 (inactive); in test [16], 1.58 (inactive); in [17], 2.1 (inactive); in test [18], 0.595 (inactive); in test [19], -0.0366. Also, the composite z-score in [14] was 1.86 (inactive); in test [20], -0.0559.
With `Cc1ccc(F)cc1S(=O)(=O)N[C@@H]1CCN(Cc2ccc(Br)cc2)C1`, the z-score is -0.0023 in test [1]; -1.01 in test [2]; -0.65 in [3]; -1.24 in [4]; -1.29 in test [5]; 0.261 in test [6]. For the same compound, the z-score in test [7] is 0.0995 (inactive); in [8] it was -0.645; in test [9], -0.555; in test [10] it was 0.728 (inactive); in test [11] it was -0.281; in test [12], -11.9 (active). For the same compound, the z-score is 0.611 (inactive) in test [13]; -0.73 (inactive) in test [15]; -0.184 (inactive) in test [16]; 1.13 (inactive) in test [17]; -0.795 (inactive) in test [18]; 0.264 in test [19]. Further, the composite z-score is -0.573 (inactive) in test [14] and -0.17 in [20].
In the case of `[N-]=[N+]=Nc1ccccc1[C@@H]1OC(c2ccc(OCCCO)cc2)=N[C@]1(Cc1ccccc1)C(=O)N1CCCCC1`, the z-score in [1] is -0.523; in [2], -0.0528; in test [3] it was -0.822; in [4], -2.91; in test [5], -4.32; in [6], 0.408. Also, the z-score in test [7] was 1.87 (inactive); in test [8] it was -1.17; in test [9], -2.19; in test [10] it was -1.61 (inactive); in test [11], -0.819; in test [12] it was -0.592 (inactive). Also, the z-score in test [13] was -3.26 (inactive); in [15], 0.109 (inactive); in [16] it was 1.08 (inactive); in test [17], 0.241 (inactive); in [18], 0.174 (inactive); in [19], -3.5. Further, the composite z-score in [14] was -0.128 (inactive); in test [20], 0.0512.
Consider `CC(C)N1C(=O)C[C@@](C(=O)NC2CC2)(c2ccc([N+](=O)[O-])cc2)[C@H]1c1ccc(CO)cc1`, for which the z-score is 0.219 in test [1]; 1.98 in test [2]; 1.03 in test [3]; 0.941 in [4]; -1.73 in [5]; 0.347 in test [6]. For the same compound, the z-score in test [7] is -0.0995 (inactive); in [8], -0.416; in [9], 0.059; in test [10] it was -0.0786 (inactive); in test [11], -0.557; in test [12] it was -0.693 (inactive). Moreover, the z-score in test [13] was 0.616 (inactive); in test [15], 1.6 (inactive); in test [16], -0.437 (inactive); in test [17], 0.209 (inactive); in [18], 0.167 (inactive); in [19], 0.499. Moreover, the figures for the composite z-score in test [14] and in test [20] were -0.236 (inactive) and 0.236, respectively.
On to `COc1ccc(CCNC(=O)[C@@H]2c3ccccc3C(=O)N(C3CCCCC3)[C@H]2c2ccc(CO)cc2)cc1`, for which the z-score in test [1] is 1.19; in test [2] it was 1.1; in [3], 0.383; in test [4], 0.05; in [5], -0.746; in test [6], 1.83. Further, the z-score is -0.053 (inactive) in test [7]; -0.726 in test [8]; 0.337 in [9]; 0.332 (inactive) in test [10]; -0.0966 in test [11]; 0.162 (inactive) in [12]. For the same compound, the z-score in test [13] is -0.298 (inactive); in [15] it was 1.32 (inactive); in [16], 0.726 (inactive); in test [17], -0.712 (inactive); in test [18], -1.39 (inactive); in test [19], 0.978. In addition, the composite z-score in test [14] was 0.77 (inactive); in [20], -0.0349.
